# Rows were chosen to be rich in hits. Some 1.7% of all compounds tested hit in one or more screens of this group.
# DUSP3 inh = VHR1 phosphatase inhibitors, primary screen, biochemical, absorbance, uHTS; Dual specificity protein phosphatase 3 (Homo sapiens), P51452; recombinant VHR phosphatase, pNPP absorbance; inhibition, % at 13.3 µM; actives 0.52% (n = 290,000); in the data active = inhibition above about 50%
# Target sequence (P51452 whole entry, looked up): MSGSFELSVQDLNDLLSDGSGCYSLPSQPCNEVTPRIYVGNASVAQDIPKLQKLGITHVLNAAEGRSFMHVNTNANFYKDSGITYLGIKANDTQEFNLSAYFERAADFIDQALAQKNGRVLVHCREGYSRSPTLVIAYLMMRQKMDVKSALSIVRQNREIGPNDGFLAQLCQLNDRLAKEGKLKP
# SARS 3CLpro inh-1 = SARS-CoV 3CLpro protease inhibitors, primary screen, biochemical, quenched FRET; Replicase polyprotein 1ab (Severe acute respiratory syndrome coronavirus), P0C6X7; recombinant SARS-CoV 3CLpro, quenched FRET peptide cleavage; inhibition, % at 6 µM; actives 0.14% (n = 290,000); in the data active = inhibition above about 12%
# PriA SSB inh = inhibitors of Klebsiella pneumoniae PriA binding to SSB C-terminal tail, primary screen, biochemical, AlphaScreen; PriA–SSB C-terminal tail interaction (Klebsiella pneumoniae); AlphaScreen SSBct-PriA binding, biotinylated peptide; inhibition, % at 33 µM; actives 0.6% (n = 430,000); AID 1272365, 2023; in the data active = inhibition mostly above about 37%, no sharp cut-off; inactive = mostly below about 20%;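 note: plate controls were negative control peptide for no effect and reference peptide for full effect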
# RecA splice inh = Mtb RecA intein splicing inhibitors, primary screen, biochemical, fluorescence, HTS. cell-free RecA intein splicing. inhibition, % (no concentration beside the values). actives 0.75% (n = 290,000). AID 2221, 2009; in the data active = inhibition above about 30%;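 note: 0% = vehicle wells and 100% = reference inhibitor control wells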
# CCHF vOTU inh = CCHFV vOTU protease inhibitors, primary screen, biochemical, Pep-AMC substrate, fluorescence; Crimean-Congo hemorrhagic fever virus L polyprotein viral ovarian tumor (vOTU) protease …; inhibition, % at 11.5 µM; actives 0.55% (n = 370,000); AID 651958, 2012; in the data active = inhibition above about 30%; note: 0% = vehicle wells with enzyme and 100% = no enzyme wells
# SARS 3CLpro inh-2 = confirmation of SARS coronavirus 3C-like protease inhibitors, retest, confirmation, biochemical; shares compounds with SARS 3CLpro inh-1; QFRET protease activity assay, 3CLpro; inhibition, % at 6 µM; actives 36% (n = 380); AID 1879, 2009; in the data active = inhibition above about 13%
# An asterisk follows results filed as active; · = no result shown.
SMILES,DUSP3 inh,SARS 3CLpro inh-1,PriA SSB inh,RecA splice inh,CCHF vOTU inh,SARS 3CLpro inh-2
O=C(O)c1[nH]c2ccccc2c1C(c1ccccc1)c1c(C(=O)O)[nH]c2ccccc12,2,2,-3,6,18,·
CCn1c(COc2ccccc2)nnc1SCC(=O)C(C)(C)C,4,15*,-19,0,19,-2
COc1cc(OC)c(C2=Nc3ccc(Br)cc3C(c3ccccc3)N2CC(=O)NN)cc1OC (stereo not drawn),27,12*,5,·,10,0
O=C(O)c1ccc(N2N=C(c3ccccc3)CC2c2ccccc2)cc1 (stereo not drawn),18,13*,-41,-429,-145,7
CCOc1ccc2c(c1)C(=O)C(=O)N2CC1COc2ccccc2O1 (stereo not drawn),-16,58*,-5,4,-22,60*
COc1ccc(N2C[C@@H](NC(=O)N3CCC(Cc4ccccc4)CC3)CC2=O)cc1,·,·,-11,·,·,·
O=C(O)/C(=C\c1cccc(OCc2ccccc2)c1)c1ccc(F)cc1,6,16*,0,7,19,6
COc1ccc2c(c1)C(=O)C(=O)N2CC1COc2ccccc2O1 (stereo not drawn),-10,35*,9,6,-12,40*
Cc1cccc(NS(=O)(=O)c2nnc(NC(=O)c3ccc(Cl)cc3)s2)c1,-2,13*,-16,4,12,8
Cc1nn(C(C)C(=O)Nc2ccccc2Cl)c(=O)c2nn(-c3ccccc3)c(C)c12 (stereo not drawn),14,3,-6,-1,10,·
CC(C)CC(=NO)c1c[nH]c2ccccc12,·,·,-5,·,·,·
CCC(C)NC(=O)c1ccc2c(c1)S(=O)(=O)c1ccccc1C2=O (stereo not drawn),56*,-6,3,-3,7,·
CCc1ccc2oc(-c3ccc(OC)cc3)cc(=Nc3cccc(C(=O)O)c3)c2c1,-2,4,-6,8,-179,·
O=C(O)CC1SC(=NN=C/C=C/c2ccccc2[N+](=O)[O-])NC1=O (stereo not drawn),·,·,1,·,·,·
CC(C)(C)c1ccc(C(=O)Nc2ccc(S(=O)(=O)Nc3cnc4ccccc4n3)cc2)cc1,·,14*,-12,0,10,8
Cc1ccc(-c2cc(NC(=O)c3ccccc3[N+](=O)[O-])n[nH]2)cc1,-7,16*,6,1,-9,14*
COc1ccc(CC(=O)NC(C)c2nnc(SCCOc3ccc(OC)cc3)n2C)cc1 (stereo not drawn),-14,18*,-16,·,-7,-4
O=C(N[C@@H](Cc1ccc(Br)cc1)C(=O)O)OCC1c2ccccc2-c2ccccc21,-10,12*,-16,2,12,8
C/C(=N\N=C(/N)SC1CC(=O)N(c2ccc(Cl)cc2)C1=O)c1cccs1 (stereo not drawn),6,13*,·,6,13,9
Cc1ccc(-c2nc(-c3ccncc3)no2)cc1C,59*,-5,-4,2,-7,·
CCOc1c(CC)cnc2c1c(=O)[nH]c(=O)n2C,·,·,-1,·,·,·
O=[N+]([O-])c1ccc(Cl)c(S(=O)(=O)NCCOc2cccc(C(F)(F)F)c2)c1,·,·,24,·,·,·
O=C(CCNC(=O)Cn1cnc2ccccc2c1=O)NCC1CCCO1 (stereo not drawn),-2,17*,1,-1,-11,-3
COc1ccc(C(C(=O)NCC2CCCO2)N(C(=O)Cn2nnc3ccccc32)c2ccc(NC(C)=O)cc2)cc1 (stereo not drawn),2,35*,0,1,9,30*
CC1=NOC2(C1)N(C)c1ccccc1C2(C)C (stereo not drawn),6,4,-10,3,-8,·
SMILES,DUSP3 inh,SARS 3CLpro inh-1,PriA SSB inh,RecA splice inh,CCHF vOTU inh,SARS 3CLpro inh-2
Oc1ccc2nc(N3CCN(c4ccccc4)CC3)sc2c1,·,·,34,·,·,·
NNC(=O)CN1C(c2ccc(Cl)cc2)=Nc2ccc(Br)cc2C1c1ccccc1 (stereo not drawn),24,8,16,3,1,·
O=C(O)c1cccc(NS(=O)(=O)c2ccc(C3CCCCC3)cc2)c1,4,12*,-7,0,·,2
O=C(NCc1ccco1)C(c1ccco1)N(C(=O)Cn1nnc2ccccc21)c1ccc2c(c1)CCC2 (stereo not drawn),·,15*,6,12,8,26*
Cc1cc(NC(=O)CC(C)C)c(=O)n(Cc2c(F)cccc2Cl)c1,54*,0,-8,1,10,·
CCOC(=O)Cn1c(COc2ccccc2OC)[n+](C)c2ccccc21,·,·,-12,0,5,·
COC(=O)c1ccccc1N/C=C(\C#N)c1nc(-c2cccs2)cs1,·,·,-1,·,·,·
CC(C)CS(=O)(=O)C1=NSC2=NC(=O)/C(=C\c3ccc(OC(=O)c4ccco4)cc3)C(=N)N21,-5,13*,-18,41*,5,-1
CCOC(=O)CN1C(c2cc(OC)c(OC)c(OC)c2)=Nc2ccc(Br)cc2C1c1ccccc1 (stereo not drawn),·,·,-17,·,·,·
CCCCc1ccc(S(=O)(=O)c2cnc(SCC(N)=O)[nH]c2=O)cc1,·,·,2,·,·,·
Cc1nc2sc(-c3ccccc3)cc2c(=S)[nH]1,·,·,8,·,·,·
C=CS(=O)(=O)c1sc(Cl)c(N2CCOCC2)c1[N+](=O)[O-],8,1,-11,7,-1,·
Cc1ccc(C)c(Sc2ccc(NC(=O)CCN3C(=O)NC4(CCCC4)C3=O)cc2)c1,·,·,7,·,18,·
Cc1cccc(NC(=O)C2CCCCN2S(=O)(=O)c2ccc(Cl)s2)n1 (stereo not drawn),·,·,9,·,·,·
O=S(=O)(Nc1ccc(S(=O)(=O)Nc2nccs2)cc1)c1ccc(Br)cc1,-9,47*,-5,-52,18,1
CCn1nc(NS(=O)(=O)c2ccc([N+](=O)[O-])cc2)c2cc3cccc(C)c3nc21,-3,12*,16,0,3,5
CCCCn1cnc2c(c(-c3ccccc3)c(-c3ccccc3)n2Cc2ccco2)c1=N,0,6,7,28,7,·
N#Cc1cccnc1N1CCC(CNC(=O)C(=O)NCc2ccc3c(c2)OCO3)CC1,·,·,-4,·,·,·
CNc1oc(-c2ccc(Cl)cc2)nc1P(=O)(c1ccccc1)c1ccccc1,-3,13*,-17,7,22,-1
COc1ccc(-n2c(Cn3c(=O)sc4ccccc43)nnc2SCC(=O)N2CCCC2)cc1,50*,1,-4,·,-5,·
O=[N+]([O-])c1ccc(Nc2nc(-c3ccccc3)c3cc(Cl)ccc3n2)cc1,·,·,3,·,·,·
COc1ccc(Cl)cc1NC(=O)CN(C)CC(=O)Nc1ccc(Br)cc1,21,1,-7,·,-10,·
